Source: PubChem BioAssay (Broad Institute)
aSyn UTR act: Activators via SNCA 5'UTR binding, MLPCN; activity score, % (tested at 7.5 µM), hits read low; actives 7.1% (n = 300,000); alpha-synuclein 5'UTR reporter, activators screen; in the data active = activity score below about -60%
Starred values were filed as active, the others as inactive. The list is a sample of the results.

SMILES	aSyn UTR act
O=C(Nc1ccc(F)cc1)Nc1cccnc1Cl	-80.6*
COc1ccc(NC(=O)c2cc3cc(OC)ccc3oc2=N)cc1	-63.1*
CCOc1ncccc1C(=O)OCC(=O)c1cc(C)n(Cc2ccco2)c1C	-115.0*
Cc1ccc(Cn2c(O)c(N=NC(=S)Nc3ccccc3F)c3ccccc32)cc1	71.4
O=C(c1ccc(COc2ccc(Cl)cc2)cc1)N1CCCCC1	-85.5*
O=Cc1ccc(OCc2ccc3c(c2)OCO3)cc1	-76.5*
CC1CCN(c2ccc3c(c2)S(=O)(=O)c2ccccc2C3=O)CC1	-139.9*
Cc1cccc(Nc2nc3ccccc3s2)c1C	-180.9*
COc1ccc(N2C(=O)c3ccccc3NC2(C)C)cc1	-69.3*
Oc1ccc(C2C(c3ccccc3)=NN=C(c3ccccc3F)N2O)c(O)c1 (configuration not stated)	-91.4*
O=C(Nc1ccc2c(c1)OCO2)C1CCN(S(=O)(=O)c2cccs2)CC1	-64.3*
CCOCCn1c(COc2ccc(C)cc2)nc2ccccc21	-117.8*
COc1ccc(C(=O)Nc2nccs2)cc1	-119.9*
COc1ccc(N(CC(=O)Nc2ccc3c(c2)OCCO3)S(C)(=O)=O)c(OC)c1	-70.8*
CCOc1ccc2nc(NC(=O)C3=NNC(=O)CC3)sc2c1	-73.5*
COc1ccc(NC(=O)c2cc(C(C)C)on2)c(OC)c1	-244.5*
CCOc1cc(/C=C2/NC(=O)N(CC(=O)OC)C2=O)ccc1O	-66.0*
CCCCCOc1ccc(CSc2n[nH]c(C)n2)cc1	-171.1*
O=C(Nc1ccc(NC(=O)c2ccco2)cc1)c1ccco1	-109.3*
CCCCCCCn1c2c(c(=N)c3ccccc31)CCC2	79.4
CC1CCN(c2ccc(NC(=S)NC(=O)c3ccco3)cc2)CC1	-131.8*
O=C(CC1CCCCC1)NCc1ccc(Cl)cc1	-68.5*
OCCN(CC#CCn1c2ccccc2c2ccccc21)CCO	43.3
O=C(OCc1nc2ccccc2s1)c1ccco1	-96.6*
CCN(CC(=O)c1c(N)n(C)c(=O)n(C)c1=O)c1cccc2ccccc12	-71.6*
SMILES	aSyn UTR act
O=C(N/N=C/c1cccc2ccccc12)c1cccs1	-163.9*
COc1ccc(NC(=O)CSCc2ccccc2C)cc1	-90.3*
O=[N+]([O-])c1ccc(/C=N/N2CCCCC2)cc1	-127.6*
O=C(O)c1ccc(N/N=C/c2ccc(-c3ccccc3)cc2)cc1	-78.0*
CCSc1nnc(NC(=O)c2cc3c(s2)CCCC3)s1	-187.5*
N=c1c2c(-c3ccccc3)c(-c3ccccc3)n(Cc3ccccc3)c2ncn1CCO	60.9
Cc1cccc(-c2nnc(SCC(=O)N3CCOCC3)o2)c1	-70.2*
CC(=O)N1CCN(c2ccc(Nc3ncnc4c3oc3ccccc34)cc2)CC1	-81.4*
O=C(COc1ccc(Br)cc1Cl)c1ccc[nH]1	-69.4*
COc1ccc(CC(=O)NCc2ccccc2)cc1	-154.2*
CC(=O)Oc1ccccc1/C=C/c1ccc2ccccc2[n+]1C	-62.5*
COc1cc(OC)cc(-c2nc(-c3ccc(Br)cc3)no2)c1	-164.0*
Cc1ccc(NC(=S)Nc2ccc(Br)cc2)cc1	-85.8*
COc1cccc(N2CCN(C(=O)c3ccc4nc(N5CCC(C)CC5)sc4c3)CC2)c1	-156.8*
Cc1cccc2sc(NNC(=O)c3ccc(S(=O)(=O)N4CCc5ccccc5C4)cc3)nc12	66.9
COc1cc(CNc2ncn[nH]2)ccc1OCc1cccc(C)c1	-95.4*
O=c1[nH]c(Nc2ccc(F)cc2)cc2ccccc12	-75.2*
CCOc1ccc(C(=O)N/N=C/c2ccccc2[N+](=O)[O-])cc1	-125.9*
O=C(CNS(=O)(=O)c1ccccc1)OCC(=O)c1ccc(OC(=O)c2ccccc2)cc1	-66.7*
CC1CCC(NC(=O)CNC(=O)c2cccs2)CC1 (configuration not stated)	-88.4*
CN1CCC(=NOc2ccc([N+](=O)[O-])cc2)CC1	-93.4*
CCCc1cc(=O)[nH]c(-n2[nH]c3c(c2=O)CCCC3)n1	55.9
CN(C)CCCN(C(=O)c1ccc2c(c1)OCCO2)c1nc2cc3c(cc2s1)OCO3	-91.6*
CC(C)(C)N=Cc1cc(-c2ccccc2)sc1O	-162.0*
O=C(Nc1ccc2cn[nH]c2c1)c1ccc(Cl)c(S(=O)(=O)N2CCOCC2)c1	-199.7*
SMILES	aSyn UTR act
COc1cc(OC)cc(C(=O)Oc2ccc(/C=N/Nc3nc4ccccc4s3)cc2OC)c1	-512.9*
O=C1CC(c2ccc3c(c2)OCCO3)Oc2ccc([N+](=O)[O-])cc21 (configuration not stated)	-163.4*
S=C(NCCc1ccccc1)Nc1ccccn1	-140.6*
COc1ncccc1-c1nnn(-c2ccc(C)cc2)n1	-160.6*
C=C(C)CSc1nnc(-c2ccc(OC)cc2)n1N	-102.7*
Cc1cccc(Cc2nnc(CCC(=O)N(CC3CC3)CC3CCCO3)o2)c1 (configuration not stated)	-111.9*
Oc1ccc(C2C(c3ccccc3)=NN=C(c3ccc(Cl)cc3)N2O)c(O)c1 (configuration not stated)	-72.4*
CCN1CCN(c2ccc(NC(=O)c3ccc([N+](=O)[O-])o3)cc2Cl)CC1	126.2
CCOc1ccc(OCc2ccc(C(=O)NC(C)(C)C)o2)cc1	-70.3*
N/C(=N\N=C\c1cccc([N+](=O)[O-])c1)c1nonc1N	-150.3*
COC(=O)c1ccc(NC(=O)Nc2ccccc2F)cc1	-95.3*
Cc1c(NC(=O)Nc2cccs2)cccc1[N+](=O)[O-]	-70.8*
COc1ccc(C)c2sc(N(CCCN(C)C)C(=O)c3ccc(S(=O)(=O)N4CCc5ccccc5C4)cc3)nc12	91.1
Oc1sc(C=Nc2ccc(F)cc2)c2ccccc12	-227.2*
CCCCOc1ccc(-c2cn3ccccc3n2)cc1[N+](=O)[O-]	-129.1*
Cc1ccc2[nH]c(C)c(/C=N/Nc3nc4ccccc4s3)c2c1	-140.3*
c1ccc(-c2noc(C34CC5CC(CC(C5)C3)C4)n2)cc1	-69.5*
NC(=O)CSc1nnc(-c2ccc3c(c2)OCO3)o1	-91.3*
O=[N+]([O-])/C=C/c1cn(Cc2ccc(F)cc2)c2ccccc12	63.2
O=[N+]([O-])c1ccc(O)c(/C=N/Nc2ccccc2Cl)c1	-85.2*
CCOc1cc(C2NN=C(c3ccccc3)S2)ccc1OCc1ccccc1Cl (configuration not stated)	-132.2*
CNC(=O)/C(C#N)=C/c1ccc(-c2ccc(OC)cc2[N+](=O)[O-])o1	-76.1*
Cc1cc2nc(N3CCN(C(=O)c4cccs4)CC3)sc2cc1C	-129.8*
COc1ccc(-c2csc(NC(=O)c3cccc(S(=O)(=O)N4CCN(C)CC4)c3)n2)cc1	-71.2*
O=C(/C=C1\NC2(CCCC2)Cc2ccccc21)C(=O)N/N=C/c1ccccc1O	74.3
SMILES	aSyn UTR act
CCCCN(C)C(=O)c1cc2cc3cc(OC)ccc3nc2o1	-121.1*
COc1ccc2cc(C(=O)NCc3ccccc3)[nH]c2c1	-65.5*
CCOC(=O)c1c(C)[nH]c(C(=O)C(C)Sc2ccc(Cl)cc2)c1C (configuration not stated)	-97.4*
COc1ccccc1Nc1nc(C)cs1	-105.6*
CCCCCN=C(C)c1c(O)c2ccccc2oc1=O	-211.5*
CCS(=O)(=O)c1ccc(OC)c(N=Nc2ccc(O)c3ncccc23)c1	65.8
C/C(=N\NC(=O)c1n[nH]c2c1CCC2)c1cccs1	107.2
CC(=O)c1ccc(NC(=S)NC(=O)/C=C/c2ccccc2)cc1	-103.6*
COCCn1c(COc2ccc(OC)cc2)nc2ccccc21	-82.1*
CCOc1cccc(C(=O)NC(=S)Nc2ccc3c(c2)OCCO3)c1	-87.3*
CCCN1CCc2c(sc(NC(=S)NC(=O)c3ccccc3)c2C#N)C1	-139.6*
O=C(Cc1ccccc1)NCc1ccc2c(c1)OCO2	-99.3*
COc1cc([C@@H]2c3cc4c(cc3[C@H](O)[C@H]3COC(=O)[C@H]23)OCO4)cc(OC)c1OC	94.6
COc1ccccc1N1CCN(S(=O)(=O)CCNC(=O)c2cc(OC)c(OC)c(OC)c2)CC1	60.8
O=C(CSc1cccs1)NCCc1ccccc1	-63.5*
c1ccc(OCCSc2nnnn2-c2ccccc2)cc1	-86.1*
